Assays:
Format in all cases: functional
[1] = target: Solute carrier family 2, facilitated glucose transporter member 1 (Homo sapiens) (UniProt P11166); test: ST_JUDE_LEISH: Cytotoxicity at 2uM final concentration against transgenic Leishmania Mexicana promastigotes LmGLUT1 that are glucose transport deficient and complemented with the human glucose transporter GLUT1. Activity is measured by DNA content using SYBR green in vitro
[2] = target: Hexose transporter 1 (Plasmodium falciparum) (UniProt O97467); test: ST_JUDE_LEISH: Cytotoxicity at 2uM final concentration against transgenic Leishmania Mexicana promastigotes LmPfHT that are glucose transport deficient and complemented with the Plasmodium falciparum hexose transporter. Activity is measured by DNA content using SYBR green in vitro
[3] = target: Glucose transporter (Leishmania mexicana) (UniProt O61059); test: ST_JUDE_LEISH: Cytotoxicity at 2uM final concentration against transgenic Leishmania Mexicana promastigotes LmGT2 that are glucose transport deficient and complemented with the L. Mexicana glucose transporter 2. Activity is measured by DNA content using SYBR green in vitro

Solute carrier family 2, facilitated glucose transporter member 1 (Homo sapiens), sequence (P11166 whole entry): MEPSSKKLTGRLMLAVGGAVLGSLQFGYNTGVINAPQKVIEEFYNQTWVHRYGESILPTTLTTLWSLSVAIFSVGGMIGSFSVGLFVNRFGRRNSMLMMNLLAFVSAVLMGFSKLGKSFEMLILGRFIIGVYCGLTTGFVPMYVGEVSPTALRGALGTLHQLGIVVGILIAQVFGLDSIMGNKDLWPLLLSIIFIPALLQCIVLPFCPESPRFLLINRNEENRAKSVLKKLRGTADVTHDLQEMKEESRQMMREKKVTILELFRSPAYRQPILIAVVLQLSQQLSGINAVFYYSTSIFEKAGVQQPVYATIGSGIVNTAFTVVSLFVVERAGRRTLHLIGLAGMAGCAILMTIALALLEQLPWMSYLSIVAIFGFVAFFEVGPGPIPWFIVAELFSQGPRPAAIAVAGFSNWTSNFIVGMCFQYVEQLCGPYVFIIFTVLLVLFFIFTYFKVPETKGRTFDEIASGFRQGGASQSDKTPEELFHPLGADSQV

Row | Compound | inhibition [1] | inhibition [2] | inhibition [3]
1 | Cc1cccc2nc(-c3ccc(-c4cccc(NCc5cn6cccnc6n5)c4)cc3)[nH]c12 | 2.03% | 0.59% | -2.51%
2 | Cc1cc(N2CCC(NS(=O)(=O)c3ccc(F)cc3)CC2)nc(Nc2cccc(C#N)c2)n1 | 39.9% | 46.5% | 41%
3 | COc1cccc(C23NC(=Nc4nc5ccccc5[nH]4)NC2(c2cccc(OC)c2)NC(=Nc2nc4ccccc4[nH]2)N3)c1 (configuration not stated) | 6.07% | 4.74% | 3.29%
4 | O=c1c(Br)ccccc1Br | 1.2% | 3.16% | 2.97%
5 | COc1cccc(C(=O)NCc2nnc(S)n2-c2ccc(Cl)c(Cl)c2)c1 | -0.13% | 0.68% | -0.3%
6 | S=C(NCCN1CCOCC1)Nc1ccccc1 | -1.94% | 0.47% | 0.17%
7 | Oc1ccc2nc(Nc3ccccc3)nc(NCCc3ccccc3)c2c1 | 7.22% | 6% | 5.72%
8 | O=C1COC(c2ccccc2)(c2ccccc2)CN1CC1CCN(Cc2ccc(O)cc2Cl)C1 (configuration not stated) | 3.1% | 1.71% | 2.56%
9 | Cc1nn(CCOC(=O)NC(NCC2COc3ccccc3O2)C(Cl)(Cl)Cl)cc1[N+](=O)[O-] (configuration not stated) | 0.33% | -0.07% | -1.73%
10 | CCCc1cc(Cc2cnc(N)nc2N)cc(OCCCCCC(=O)O)c1OC | 1.55% | 0.18% | 0.67%
11 | Cc1nc(C(C)Nc2nncc(-c3ccc(Cl)cc3)n2)cs1 (configuration not stated) | 1.13% | 0.17% | 1.17%
12 | CN(C)CCCOc1ccc(-c2csc(NC(=N)NCc3ccccc3)n2)cc1 | 1.32% | 6.08% | 3.86%
13 | CN1CCC(Oc2cc(NC(=O)Nc3ccc(-c4ccncc4)c(C(F)(F)F)c3)ccc2Cl)CC1 | 12.6% | 10.6% | 7.11%
14 | CSc1nccc(-c2ccc3ccnc(N)c3c2)n1 | 11.2% | 10.7% | 9.37%
15 | COc1ccc2nc3cc(Cl)ccc3c(NCCCCN3CCNCC3)c2c1 | 6.28% | 6.49% | 3.51%
16 | Cc1c(CNCCN2CCCCC2)c(C(=O)O)c(C)n1Cc1ccc(Cl)cc1 | -0.09% | 0.33% | 0.22%
17 | COc1cc(C(=O)NC2CC(C)(C)N(C)C(C)(C)C2)ccc1-c1cc2cc(Cl)c(Cl)cc2[nH]1 | 1.97% | -1.54% | 2.48%

Row | Compound | inhibition [1] | inhibition [2] | inhibition [3]
18 | CN1CCN(C(C(=O)NCc2cc(Cl)cc(Cl)c2)c2ccccc2-c2ccsc2)CC1 (configuration not stated) | 4.67% | 5.51% | 4.6%
19 | NC(=O)N1CCN(Cc2ccc(Br)cc2)CC1 | 0.39% | 1.05% | 1%
20 | COc1cccc(OC)c1C(=O)Nc1cccc(-c2nn3ccccc3c2-c2ccnc(Nc3cccc(F)c3)n2)c1 | 6.78% | 9.03% | 4.91%
21 | CC1CCc2c(C(=O)N3CCc4ccccc4C3)csc2C1 (configuration not stated) | 1.39% | 0.87% | 0%
22 | Fc1ccccc1COc1ccc(Nc2ncnc3ccc(I)cc23)cc1Cl | 18.2% | 9.09% | 4.67%
23 | CC(C)(C)c1ccc(NC(=O)c2ccc(CN3CCCN(Cc4ccsc4)CC3)cc2)cc1 | 9.06% | 10.4% | 11.9%
24 | O=C(Nc1ccc(OC(F)(F)F)cc1)NC1CCN(c2ccnc3ccccc23)C1 (configuration not stated) | 3.08% | 2.41% | 3.12%
25 | COCCNCc1cccc(-c2cc3nccc(Nc4ccc(Oc5ccccc5)cc4)c3cc2Cl)c1 | -0.26% | 2.37% | 0.83%
26 | O=C(C=Cc1ccc(Cl)c(Cl)c1)NCCCCCN1CCC(CCNC(=O)C(c2ccccc2)c2ccccc2)CC1 | 3.47% | 1.79% | 0.8%
27 | O=C(Nc1c(F)cccc1F)c1cccc(-c2nn3ccccc3c2-c2ccnc(Nc3cccc(-c4cnco4)c3)n2)c1 | 12.2% | 4.66% | 1.5%
28 | Clc1ccc(-c2cc(-c3csc(NCCN4CCOCC4)n3)on2)c(Cl)c1 | 12.4% | 9.19% | 10.6%
29 | Fc1ccc(Nc2nnc(CNC3CCN(Cc4ccc(Cl)c(Cl)c4)CC3)[nH]2)cc1 | 2.85% | 0.21% | -0.83%
30 | Clc1ccc(Nc2nc(Nc3ccc(Cl)c(Cl)c3)nc(Sc3nc4ccccc4[nH]3)n2)cc1Cl | 8.07% | 9.05% | 7.05%
31 | Cc1ccc(CCNCC(O)c2cccc(C(F)(F)F)c2)cc1 (configuration not stated) | 0.25% | 1.08% | 1.78%
32 | CCCc1cc(=O)[nH]c(-n2nc(C)cc2NC(=O)CC(c2ccccc2)c2ccccc2)n1 | -2.15% | 1% | 2.15%
33 | CCCN(Cc1nnc(-c2ccco2)o1)C(=O)C1CCN(c2ncc(C(F)(F)F)cc2Cl)CC1 | 11.4% | 10.2% | 10.8%
34 | CCN(CC)CCCN(Cc1ccc(-c2ccc(C(F)(F)F)cc2)cc1)C(=O)Cn1c(SCc2cccc(F)c2F)cc(=O)c2ccccc21 | 2.74% | 2.63% | 2.46%

Source: ChEMBL document CHEMBL3433997, “St. Jude Leishmania screening dataset” (2016)
